# Laboratory results reported in PubChem BioAssay (NCATS).
# “And” between values parts separate entries of the source, which are not always exact repeats. Equal entries are not always repeated. Inconclusive results are not listed. More than one record can exist for a structure, and the calls need not agree. The source made the active and inactive calls. Unless noted, calls follow the shape of the dose curve; as a rule, active = well fitted curve in the direction sought with a large enough effect; inconclusive = small, poorly fitted or top-dose-only effect, or another doubt; inactive = no such curve, though single readings can be large; an effect the other way counts as inactive or inconclusive.
# Assays:
# [1] = AP1 Signaling Pathway (AID 357; active = well fitted curve in either direction with a large enough effect, not every such curve was filed as active;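 also: ME-180 reporter cells stimulated with EGF at its EC50 level; % is scaled to controls: 0 for no effect and ±100 for the full control effect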); settings: ME-180 AP-1-bla reporter, EGF-induced, beta-lactamase ratio, 5 h
# Outline: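 Cells are seeded overnight, exposed to compound titrations and an EC50 level of EGF for 5 hours at 37 °C, then loaded with CCF4 dye for 2.5 hours. Beta-lactamase activity under the AP-1 element is read as a blue/green ratio.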
# [2] = molecular target: Cytochrome P450 1A2 (Homo sapiens) (UniProt P05177); assay: p450-cyp1a2 (AID 410; calls by dose curve; also: potency is read from the fitted curve at half-maximal effect;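 as to activity change, negative = inhibition: -100% = full effect of reference inhibitor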)
# Outline: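 Luminescent readout of luciferin formed from Luciferin-ME by human CYP1A2; data normalized against complete inhibition by 57 uM furafylline. Enzyme 20nM, substrate 100uM at Km, 100mM KPO4 buffer, 60 min reaction at room temperature.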
# [3] = NFAT Signaling Pathway (AID 444; active = well fitted curve in either direction with a large enough effect, not every such curve was filed as active;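 also: carbachol stimulus at about its EC50 of 1 µM final; % is scaled to controls: 0 for no effect and ±100 for the full control effect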); settings: Jurkat NFAT-bla M1, carbachol, beta-lactamase ratio, 5 h
# Outline: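 Jurkat cells with NFAT-driven β-lactamase reporter and co-expressed M1 receptor, stimulated with carbachol (final 1 uM, ~EC50), compound titration, 5 h at 37 °C. CCF4 loaded 1 h at RT; 460/530 nm ratio gave %activity and AC50.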
# [4] = Stat Signaling Pathway (AID 446; active = well fitted curve in either direction with a large enough effect, not every such curve was filed as active;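 also: ME-180 cervical cancer cells given 40 pM IL-6 alongside compound; SIE-controlled beta-lactamase reporter measured as 460/530 nm FRET emission ratio; % is scaled to controls: 0 for no effect and ±100 for the full control effect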); settings: ME-180 SIE beta-lactamase reporter, IL-6 stimulated, 5 h
# Outline: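 ME-180 SIE-bla cells; overnight plating; cpd + IL-6 40 pM, 5 h, 37 C; LiveBLAzer 2.5 h RT; 460/530 nm emission ratio. Normalized to 300 pM IL-6 and 125 nM JAK inhibitor controls.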
# [5] = molecular target: Glucocorticoid receptor (Homo sapiens) (UniProt P04150); assay: GR-GFP Redistribution (AID 450;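 active = compounds whose dose series gives a full or clear partial fitted curve of increased nuclear translocation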; also: potency is read from the fitted curve at half-maximal effect); settings: U2OS GR-GFP nuclear translocation, laser cytometry, 2 h
# [6] = molecular target: Glucocorticoid receptor (Homo sapiens) (UniProt P04150); assay: GR-EFC Redistribution (AID 451; calls by dose curve; also: potency is read from the fitted curve at half-maximal effect); settings: CHO-K1 GR-EFC translocation, beta-gal luminescence, 2 h
# Outline: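 CHO-K1 cells expressing nuclear EA and GR-ED fragments of b-gal; compounds titrated up to 46 uM final, 2 h at 37 C. GR nuclear translocation read as complemented b-gal luminescence after 1 h RT detection.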
# [7] = molecular target: Mitogen-activated protein kinase 10 (Mus musculus) (UniProt Q61831); assay: JNK3 AlphaScreen Assay (AID 530; active = well fitted curve in either direction with a large enough effect, not every such curve was filed as active;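 also: kinase came from lysate of stimulated human HepG2 cells; signal reports phosphorylation of biotinylated GST-cJun 1-79 at Ser73 with 10 µM ATP; % is scaled to controls: 0 for no effect and ±100 for the full control effect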)
# Outline: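 Pre-activated (IL-1β/TNFα) JNK3 in HepG2 lysates phosphorylates biotin-GST-cJun(1-79), 10 uM ATP; anti-phospho-cJun(Ser73) AlphaScreen read at room temperature, pH 7.6 Tris buffer. Compounds pre-incubated 15 min as titrations.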
# [8] = molecular target: 3',5'-cyclic-AMP phosphodiesterase 4B (Homo sapiens) (UniProt Q07343); assay: qHTS Assay for Inhibitors of PDE-IV (AID 607; active = well fitted activation curve with a large enough effect in the main read-out, with a control signal flat, not every such curve was filed as active; also: potency is read from the fitted curve at half-maximal effect)
# Outline: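 ACTOne HEK293 cells carry a modified cAMP-gated CNG channel and express endogenous PDE4; plated 1000 cells/well, compounds up to 22.9 uM final. Membrane-potential dye fluorescence (ex 535/em 590) was read; parental cells received 10 uM forskolin + 100 uM RO 20-1724.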
# [9] = molecular target: Cytochrome P450 2D6 (Homo sapiens) (UniProt P10635); assay: qHTS Assay for Inhibitors and Substrates of Cytochrome P450 2D6 (AID 891); also: potency is read from the fitted curve at half-maximal effect; nearly all actives have a fitted effect of over 60% in size
# Outline: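 Human CYP2D6 (5 nM) with 30 uM Luciferin-ME EGE (at Km) in 100 mM KPO4, compound preincubated 10 min, then NADPH regeneration system for 60 min at room temperature. Luciferin read by luminescence; normalized to 1.43 uM quinidine.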
# [10] = qHTS Assay for Lipid Storage Modulators (AID 1519; calls by dose curve); settings: Drosophila S3 cells, BODIPY lipid droplet/cell ratio, laser cytometry, cells loaded with oleic acid
# Outline: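 Cells seeded at 5,000 per well were treated with compounds over a concentration series and loaded with oleic acid (400 uM, as added). Lipid droplet fluorescence (488 nm excitation, 500-530 nm channel) was read by laser-scanning cytometry and normalized to 20 uM Triacsin C.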
# [11] = molecular target: Ubiquitin carboxyl-terminal hydrolase 1 (Homo sapiens) (UniProt O94782); assay: Inhibitors of USP1/UAF1: Pilot qHTS (AID 504865);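 also: rhodamine fluorescence freed from ubiquitin-rhodamine substrate followed over time; top concentration of the series differs between compounds; % is scaled to controls: 0 for no effect and ±100 for the full control effect; nearly all actives have a fitted effect of over 35% in size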
# Outline: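 USP1/UAF1 complex (1nM) preincubated with compound 15 min at room temperature, then Ub-Rho substrate (150nM final) added. Fluorescence read kinetically at 480/540 nm, 6 reads every 60 seconds. Buffer: 50mM HEPES pH 7.8, 0.5mM EDTA, 0.1 mg/ml BSA, 1mM TCEP, 0.01% Tween-20.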
# [12] = molecular target: DNA dC->dU-editing enzyme APOBEC-3G (Homo sapiens) (UniProt Q9HC16); assay: qHTS for inhibitors of Vif-A3G interactions: Validation (AID 588379); also: 0% is about no effect
# Outline: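 HeLa cells stably expressing Vif and A3G-eYFP, 700 cells/well, incubated overnight at 37 deg C, then exposed to compound overnight at 37 deg C. Inhibition of Vif-mediated degradation read as increased yellow fluorescence (Ex 488/Em 500-530) by laser-scanning cytometry.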
# [13] = system: Zika virus NS2B-NS3 protease; assay: Primary screen GU AMC qHTS for Zika virus inhibitors (AID 1347154);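 also: 0% = no-inhibitor control and -100% = no-enzyme control; nearly all actives have a fitted effect of over 70% in size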
# Outline: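 Unlinked Zika NS2B hydrophilic domain–NS3 protease complex at 25 nM in 10 mM Tris-HCl pH 8.0, 0.01% Tween 20, with an AMC peptide substrate. Fluorescence change (340/450 nm) over 15 min at room temperature, normalized to controls, fitted to 4-parameter Hill.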
# [14] = Primary qHTS for small molecule stabilizers of the endoplasmic reticulum resident proteome: Secreted ER Calcium Modulated Protein (SERCaMP) assay (AID 1508630); also: % is scaled to controls: 0 for no effect and ±100 for the full control effect
# Outline: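 GLuc-SERCaMP-expressing SH-SY5Y cells, pretreated 16 h with compound, are challenged with thapsigargin to empty ER calcium stores; after 4 h, coelenterazine is added directly to the medium and luminescence is imaged.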
# [15] = molecular target: Cytochrome P450 3A4 (Homo sapiens) (UniProt P08684); assay: qHTS Assay for Activators of Cytochrome P450 3A4 (AID 885); also: nearly all actives have a fitted effect of over 65% in size
# Outline: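 20nM CYP3A4 + 25uM Luciferin-PPXE (=KM), 200mM KPO4; cpd 10 min RT; NADPH regen, 60 min RT; stop w/ detection buffer, 20 min; luminescence. Normalized to 57 uM ketoconazole.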
# [16] = molecular target: Guanine nucleotide-binding protein G(i) subunit alpha-1 (Homo sapiens) (UniProt P63096); assay: qHTS Assay for Inhibitors of RGS12 GoLoco Motif Activity (Green Fluorophore) (AID 879);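 also: 0% = labeled peptide with Gαi1 and full inhibition = labeled peptide alone without protein; negative values mean loss of peptide binding seen as reduced polarization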
# Outline: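 Fluorescence polarization assay: 50 nM Gαi1 with 10 nM FITC-labeled RGS12 GoLoco peptide in 10 mM Tris pH 7.5, 150 mM NaCl, 0.1 mM GDP, 0.05% NP40, 10 min at room temperature with compound.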
# [17] = molecular target: Cytochrome P450 2C9 (Homo sapiens) (UniProt P11712); assay: qHTS Assay for Inhibitors and Substrates of Cytochrome P450 2C9 (AID 883); also: potency is read from the fitted curve at half-maximal effect; nearly all actives have a fitted effect of over 60% in size
# Outline: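 Signal: luciferase luminescence reporting luciferin produced by CYP2C9. Conditions: 10nM enzyme, Luciferin-H 100uM at KM, 25mM KPO4, 37C, 60 min NADPH-driven reaction. Reference: 57uM sulphaphenazole as 100% inhibition.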
# [18] = molecular target: Pyruvate kinase (Leishmania mexicana) (UniProt Q27686); assay: qHTS Validation Assay for Inhibitors of Leishmania Mexicana Pyruvate Kinase (AID 945);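 also: 0% = DMSO only neutral control wells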
# Outline: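 Compounds are tested as eight-point concentration series. Reactions contain 0.2 nM LmPYK E451W, 0.5 mM PEP, 0.1 mM ADP, 7 mM MgCl2 and 50 mM KCl at pH 7.2, run 1 h at room temperature, then read by PKLight luminescence.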
# [19] = molecular target: Pyruvate kinase PKM (Homo sapiens) (UniProt P14618); assay: qHTS Assay for Activators of Human Muscle Pyruvate Kinase (AID 954; active = well fitted curve in the direction sought with a large enough effect, not every such curve was filed as active;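 also: 0% = uninhibited enzyme and -100% = no enzyme or full thiadiazolimine inhibition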)
# Outline: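 Luminescence from a luciferase ATP-detection/stop reagent reported PKM2 activity. Reactions contained 0.1 nM purified human enzyme, 0.5 mM PEP, 0.1 mM ADP and 7 mM MgCl2 at pH 7.2, run 1 h at RT.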
# [20] = molecular target: Alpha-galactosidase A (Homo sapiens) (UniProt P06280); assay: Counterscreen for Glucocerebrosidase Inhibitors: qHTS Assay for Human alpha-Galactosidase at pH 4.5 (AID 992); also: 0% is about no effect
# Outline: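 Enzyme at 2 nM final was combined with compound (0.7 nM to 77 uM) and 80 uM 4-methylumbelliferyl alpha-D-galactopyranoside in 50 mM citric acid, 0.005% Tween-20, pH 4.5. After 20 min at room temperature, fluorescence was read (Ex 365/Em 440 nm); AC50 came from Hill fits.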
# [21] = molecular target: alpha-glucosidase (Oryza sativa, rice) (UniProt Q653V4); assay: Counterscreen for Glucocerebrosidase Inhibitors: qHTS Assay for Rice alpha-Glucosidase at pH 5.0 (AID 997);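 also: 0% = full activity with enzyme and -100% = basal without enzyme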
# Outline: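 Rice alpha-glucosidase (4 nM final) with 400 uM 4-methylumbelliferyl-alpha-D-glucopyranoside in citrate buffer pH 5.0, 20 min at room temperature, stopped at pH 10; fluorescence 365/440 nm, compounds 0.7 nM–77 uM, AC50 from Hill fits.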
# [22] = measured here: cell count channel max response
# [23] = measured here: lipid channel max response
# Chain of Ubiquitin carboxyl-terminal hydrolase 1 (Homo sapiens) (O94782 whole entry, looked up): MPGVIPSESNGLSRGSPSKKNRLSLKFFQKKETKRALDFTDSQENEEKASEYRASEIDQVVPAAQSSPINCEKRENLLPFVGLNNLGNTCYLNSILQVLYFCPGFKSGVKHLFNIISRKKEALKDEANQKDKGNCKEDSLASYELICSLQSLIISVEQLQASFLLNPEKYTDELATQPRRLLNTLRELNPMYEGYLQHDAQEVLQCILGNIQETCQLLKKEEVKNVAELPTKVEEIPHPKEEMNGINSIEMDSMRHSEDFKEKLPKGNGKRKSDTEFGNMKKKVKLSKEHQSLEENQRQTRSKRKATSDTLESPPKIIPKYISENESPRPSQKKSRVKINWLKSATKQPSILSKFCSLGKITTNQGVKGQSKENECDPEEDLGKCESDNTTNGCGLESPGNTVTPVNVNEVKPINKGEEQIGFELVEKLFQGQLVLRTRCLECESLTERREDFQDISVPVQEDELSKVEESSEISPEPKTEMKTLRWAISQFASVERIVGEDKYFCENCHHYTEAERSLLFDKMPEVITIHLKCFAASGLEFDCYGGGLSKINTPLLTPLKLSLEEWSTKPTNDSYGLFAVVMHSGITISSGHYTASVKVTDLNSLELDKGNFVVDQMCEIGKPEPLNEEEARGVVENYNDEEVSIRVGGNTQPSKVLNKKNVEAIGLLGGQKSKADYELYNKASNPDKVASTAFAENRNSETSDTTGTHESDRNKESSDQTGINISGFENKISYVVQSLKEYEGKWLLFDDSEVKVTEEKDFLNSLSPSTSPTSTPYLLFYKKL
# Chain of Cytochrome P450 1A2 (Homo sapiens) (P05177 whole entry, looked up): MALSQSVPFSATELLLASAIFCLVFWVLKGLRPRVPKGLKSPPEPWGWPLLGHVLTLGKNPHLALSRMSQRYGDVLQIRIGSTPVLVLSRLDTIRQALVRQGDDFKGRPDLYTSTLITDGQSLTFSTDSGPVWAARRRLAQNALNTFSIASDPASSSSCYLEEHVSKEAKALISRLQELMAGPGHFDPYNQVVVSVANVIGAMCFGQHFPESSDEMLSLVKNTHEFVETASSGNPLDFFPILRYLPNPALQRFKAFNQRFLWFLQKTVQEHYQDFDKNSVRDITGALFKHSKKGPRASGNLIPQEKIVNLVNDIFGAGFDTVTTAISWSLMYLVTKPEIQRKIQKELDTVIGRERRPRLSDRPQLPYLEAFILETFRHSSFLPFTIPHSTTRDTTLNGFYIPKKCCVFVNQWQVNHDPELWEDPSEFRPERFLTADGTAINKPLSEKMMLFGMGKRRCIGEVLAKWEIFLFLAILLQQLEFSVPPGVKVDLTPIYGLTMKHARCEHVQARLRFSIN
# Chain of Glucocorticoid receptor (Homo sapiens) (P04150 whole entry, looked up, the tested form may be a part): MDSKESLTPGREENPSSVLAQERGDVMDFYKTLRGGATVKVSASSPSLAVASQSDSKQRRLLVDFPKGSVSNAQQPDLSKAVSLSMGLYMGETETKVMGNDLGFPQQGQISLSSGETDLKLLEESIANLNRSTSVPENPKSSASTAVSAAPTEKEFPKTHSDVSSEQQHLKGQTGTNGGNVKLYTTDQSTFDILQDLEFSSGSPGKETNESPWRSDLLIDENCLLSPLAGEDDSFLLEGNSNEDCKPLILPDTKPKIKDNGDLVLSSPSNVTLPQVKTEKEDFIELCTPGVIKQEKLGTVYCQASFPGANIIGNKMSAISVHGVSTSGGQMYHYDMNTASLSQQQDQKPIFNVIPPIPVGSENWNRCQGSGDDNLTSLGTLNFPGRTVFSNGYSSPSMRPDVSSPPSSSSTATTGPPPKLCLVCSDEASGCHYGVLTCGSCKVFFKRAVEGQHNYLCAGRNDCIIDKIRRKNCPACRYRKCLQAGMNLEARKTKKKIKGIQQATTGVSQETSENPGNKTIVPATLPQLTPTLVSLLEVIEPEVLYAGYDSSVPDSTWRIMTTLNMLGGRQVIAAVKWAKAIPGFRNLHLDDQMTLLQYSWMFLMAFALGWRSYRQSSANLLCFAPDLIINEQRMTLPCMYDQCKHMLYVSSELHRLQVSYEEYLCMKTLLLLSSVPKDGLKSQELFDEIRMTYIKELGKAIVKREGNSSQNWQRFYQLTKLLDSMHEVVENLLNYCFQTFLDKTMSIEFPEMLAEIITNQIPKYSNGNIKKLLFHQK
# Chain of DNA dC->dU-editing enzyme APOBEC-3G (Homo sapiens) (Q9HC16 whole entry, looked up): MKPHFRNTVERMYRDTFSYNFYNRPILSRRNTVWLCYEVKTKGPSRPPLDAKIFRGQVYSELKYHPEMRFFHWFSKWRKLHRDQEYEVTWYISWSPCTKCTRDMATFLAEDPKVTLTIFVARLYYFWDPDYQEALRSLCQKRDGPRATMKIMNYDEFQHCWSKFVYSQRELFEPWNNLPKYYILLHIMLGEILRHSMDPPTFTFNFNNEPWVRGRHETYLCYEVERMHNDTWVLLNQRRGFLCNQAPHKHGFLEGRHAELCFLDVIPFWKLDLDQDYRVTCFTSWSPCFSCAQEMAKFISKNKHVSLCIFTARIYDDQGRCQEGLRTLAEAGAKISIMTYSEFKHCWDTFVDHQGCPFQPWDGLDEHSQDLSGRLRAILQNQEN
# Chain of Cytochrome P450 2D6 (Homo sapiens) (P10635 whole entry, looked up): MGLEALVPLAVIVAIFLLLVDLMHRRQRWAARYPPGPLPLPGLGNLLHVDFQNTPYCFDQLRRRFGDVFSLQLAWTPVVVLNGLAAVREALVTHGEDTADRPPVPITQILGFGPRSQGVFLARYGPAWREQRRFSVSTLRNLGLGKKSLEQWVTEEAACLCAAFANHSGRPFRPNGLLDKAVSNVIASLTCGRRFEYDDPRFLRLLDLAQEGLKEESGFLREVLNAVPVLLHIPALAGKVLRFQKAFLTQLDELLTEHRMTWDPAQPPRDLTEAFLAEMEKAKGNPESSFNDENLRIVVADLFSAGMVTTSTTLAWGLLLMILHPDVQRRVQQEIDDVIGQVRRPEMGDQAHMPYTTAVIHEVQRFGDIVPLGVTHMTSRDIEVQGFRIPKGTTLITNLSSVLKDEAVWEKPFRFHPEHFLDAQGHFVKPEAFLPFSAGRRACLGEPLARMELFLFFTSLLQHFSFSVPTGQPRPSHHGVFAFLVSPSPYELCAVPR
# Chain of 3',5'-cyclic-AMP phosphodiesterase 4B (Homo sapiens) (Q07343 whole entry, looked up): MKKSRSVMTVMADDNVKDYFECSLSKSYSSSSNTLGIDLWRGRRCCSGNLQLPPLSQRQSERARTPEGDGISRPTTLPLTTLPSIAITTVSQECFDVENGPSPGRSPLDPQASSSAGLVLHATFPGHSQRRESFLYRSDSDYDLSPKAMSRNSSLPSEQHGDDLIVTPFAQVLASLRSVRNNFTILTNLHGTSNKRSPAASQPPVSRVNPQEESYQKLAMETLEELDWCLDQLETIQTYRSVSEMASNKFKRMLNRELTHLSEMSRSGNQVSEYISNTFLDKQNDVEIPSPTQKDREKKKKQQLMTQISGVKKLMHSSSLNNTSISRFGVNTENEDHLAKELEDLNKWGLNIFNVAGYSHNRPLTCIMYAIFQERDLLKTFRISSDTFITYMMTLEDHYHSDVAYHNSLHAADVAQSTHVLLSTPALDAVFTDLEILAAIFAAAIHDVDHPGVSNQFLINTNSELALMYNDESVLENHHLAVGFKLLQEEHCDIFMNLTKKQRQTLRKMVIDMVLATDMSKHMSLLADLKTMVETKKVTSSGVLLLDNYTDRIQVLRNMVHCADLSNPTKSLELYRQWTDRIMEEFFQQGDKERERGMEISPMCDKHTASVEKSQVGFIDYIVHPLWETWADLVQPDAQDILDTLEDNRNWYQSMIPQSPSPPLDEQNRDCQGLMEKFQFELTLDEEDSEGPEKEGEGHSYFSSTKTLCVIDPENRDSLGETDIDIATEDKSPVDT
# Chain of Guanine nucleotide-binding protein G(i) subunit alpha-1 (Homo sapiens) (P63096 whole entry, looked up): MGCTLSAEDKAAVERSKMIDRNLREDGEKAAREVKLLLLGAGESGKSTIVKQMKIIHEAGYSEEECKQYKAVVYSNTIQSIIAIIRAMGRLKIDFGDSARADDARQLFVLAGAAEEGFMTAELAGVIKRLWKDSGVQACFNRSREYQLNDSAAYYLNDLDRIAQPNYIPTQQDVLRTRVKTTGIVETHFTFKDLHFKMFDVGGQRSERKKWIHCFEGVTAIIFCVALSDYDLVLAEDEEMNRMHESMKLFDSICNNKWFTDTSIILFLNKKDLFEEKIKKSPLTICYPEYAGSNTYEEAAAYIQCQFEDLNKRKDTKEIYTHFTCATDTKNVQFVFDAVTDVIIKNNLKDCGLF
# Chain of Alpha-galactosidase A (Homo sapiens) (P06280 whole entry, looked up): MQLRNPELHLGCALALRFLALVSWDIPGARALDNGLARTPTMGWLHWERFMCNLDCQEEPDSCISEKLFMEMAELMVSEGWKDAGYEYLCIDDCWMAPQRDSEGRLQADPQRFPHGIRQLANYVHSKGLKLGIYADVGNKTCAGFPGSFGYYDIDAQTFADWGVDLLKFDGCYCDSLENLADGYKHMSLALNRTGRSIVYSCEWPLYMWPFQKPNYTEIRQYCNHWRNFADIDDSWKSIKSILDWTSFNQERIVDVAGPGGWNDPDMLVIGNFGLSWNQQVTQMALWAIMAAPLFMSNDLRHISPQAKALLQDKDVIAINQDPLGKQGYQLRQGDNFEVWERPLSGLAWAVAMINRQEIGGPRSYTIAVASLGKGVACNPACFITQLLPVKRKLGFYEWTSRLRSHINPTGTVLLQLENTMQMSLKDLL
# Chain of Pyruvate kinase (Leishmania mexicana) (Q27686 2-499 E452W): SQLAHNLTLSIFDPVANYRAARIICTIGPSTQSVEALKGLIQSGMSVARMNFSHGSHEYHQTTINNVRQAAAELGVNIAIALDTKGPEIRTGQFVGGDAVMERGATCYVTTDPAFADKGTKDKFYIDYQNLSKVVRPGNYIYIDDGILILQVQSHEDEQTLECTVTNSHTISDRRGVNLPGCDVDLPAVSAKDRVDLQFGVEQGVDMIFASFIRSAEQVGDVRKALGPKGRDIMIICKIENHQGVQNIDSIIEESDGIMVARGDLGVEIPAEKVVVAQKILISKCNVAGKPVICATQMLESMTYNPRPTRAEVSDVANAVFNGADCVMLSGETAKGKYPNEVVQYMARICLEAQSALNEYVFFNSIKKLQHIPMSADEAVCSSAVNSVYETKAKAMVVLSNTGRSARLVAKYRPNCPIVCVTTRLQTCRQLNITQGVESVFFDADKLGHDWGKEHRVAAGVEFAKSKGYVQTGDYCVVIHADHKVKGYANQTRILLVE
structure (smiles),measurement,setting,value
CC(C)NC[C@H](O)c1ccc2ccccc2c1,"activity change, negative = inhibition",[1]; at 17.2 µM (top of the series),1.15% (inactive)
same,Potency,[2],10 µM (active) and 12.6 µM (active)
same,"activity change, negative = inhibition",[3]; at 17.2 µM (top of the series),-18.4% (inactive)
same,"activity, negative = inhibition",[4]; at 17.2 µM (top of the series),-5.4% (inactive)
same,Potency,[5],> 20.6 µM (inactive) and > 46 µM (inactive)
same,Potency,[6],> 20.6 µM (inactive) and > 46 µM (inactive)
same,Potency,[7],inactive
same,Potency,[8],inactive
same,Potency,[9],3.16 µM (active)
same,"activity change, negative = inhibition",[10]; at 25.7 µM (top of the series),-2.39% (inactive)
same,"activity change, negative = inhibition",[10]; at 57.5 µM (top of the series),-0.481% (inactive)
same,max response,[10]; [22],2.13% and 8.48%
same,max response,[10]; [23],-2.74% and 9.7%
same,Potency,[11],inactive
same,Potency,[12],inactive
same,Potency,[13],inactive
same,Potency,[14],inactive
CCN(CC)CCOC(=O)C1(c2ccc([N+](=O)[O-])cc2)CCCC1,"activity change, negative = inhibition",[1]; at 17.2 µM (top of the series),3.14% (inactive)
same,Potency,[2],3.98 µM (active) and 3.16 µM (active)
same,"activity, negative = inhibition",[4]; at 17.2 µM (top of the series),6.83% (inactive)
same,Potency,[5],> 20.6 µM (inactive) and > 46 µM (inactive)
same,Potency,[6],> 20.6 µM (inactive) and > 46 µM (inactive)
same,Potency,[7],inactive
same,Potency,[8],inactive and 4.77 µM (active)
same,Potency,[15],inactive
same,Potency,[9],3.98 µM (active) and 5.01 µM (active)
same,"activity change, negative = inhibition",[10]; at 25.7 µM (top of the series),-0.418% (inactive)
same,"activity change, negative = inhibition",[10]; at 57.5 µM (top of the series),-3.02% (inactive)
same,max response,[10]; [22],-8.14% and -12.9%
same,max response,[10]; [23],-19.2% and -15.6%
same,Potency,[11],inactive
same,Potency,[12],inactive
same,Potency,[13],inactive
same,Potency,[14],inactive
CC(C)NC[C@@H](O)COc1ccc(CCOCC2CC2)cc1,"activity change, negative = inhibition",[1]; at 17.2 µM (top of the series),-7.61% (inactive)
same,"activity change, negative = inhibition",[1]; at 38 µM (top of the series),1.38% (inactive)
same,Potency,[2],15.8 µM (active) and 12.6 µM (active) and inactive
same,"activity change, negative = inhibition",[3]; at 17.2 µM (top of the series),-13.9% (inactive)
same,"activity change, negative = inhibition",[3]; at 38 µM (top of the series),5.51% (inactive)
same,"activity, negative = inhibition",[4]; at 17.2 µM (top of the series),9.37% (inactive)
same,"activity, negative = inhibition",[4]; at 38 µM (top of the series),21.1% (inactive)
same,Potency,[5],> 46 µM (inactive) and > 20.6 µM (inactive)
same,Potency,[6],> 46 µM (inactive) and > 20.6 µM (inactive)
same,Potency,[7],inactive
same,Potency,[8],inactive
same,outcome,[16],inactive
same,Potency,[17],0.631 µM (active)
same,Potency,[18],inactive
same,outcome,[19],inactive
same,outcome,[20],inactive
same,outcome,[21],inactive
same,"activity change, negative = inhibition",[10]; at 25.7 µM (top of the series),-3.72% (inactive)
same,"activity change, negative = inhibition",[10]; at 57.5 µM (top of the series),3.94% (inactive)
same,max response,[10]; [22],2.99% and 8.52%
same,max response,[10]; [23],-0.358% and 14.4%
same,Potency,[11],inactive
same,Potency,[12],inactive
same,Potency,[13],inactive
same,Potency,[14],inactive
